Screens (PubChem BioAssay)
Insulin prom up: MIN6 insulin promoter up-regulation. MIN6 insulin promoter-GFP reporter, high-content imaging; stronger effect = higher value. z-score at 5 µM. 190,000 tested, 0.3% active. AID 1625;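 active means z-score above 3 at 5 µM with at least 500 cells counted in the well; inconclusive means wells under 500 cells, flagged as cytotoxic or low count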
INS promoter inh: TRM-6 insulin promoter activity inhibition; inhibition, % at 2 µM; 130,000 tested, 0.9% active; TRM-6 cells (human fetal islet line), insulin promoter-eGFP reporter, imaging; reporter expression induced with tamoxifen;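 active means inhibition above the mean plus 3 SD, with well images judged a real hit on visual review, cut at about 60% in these data, passing the limit was not always enough; inconclusive means inhibition over the cutoff but images rejected on review; inactive means inhibition not above the cutoff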
WT yeast gro inh: growth inhibition of WT yeast, mitochondrial fusion screen. mitochondrial fusion phenotypic screen, WT strain. inhibition, % at 10 µM. 190,000 tested, 2.1% active. AID 1362; in the data active means inhibition above about 58%; tested in S. cerevisiae
Autophagy HCS: alters autophagy in cells. calls only at 10 µM (by protocol). 190,000 tested, 0.98% active. MEF GFP-LC3 puncta imaging; test concentration mostly 10 µM. AID 463193;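 active means percentage of spot-positive cells more than 3 SD above its plate mean, without a fluorescence outlier flag or 80% toxicity; inconclusive means no clear call, values can overlap the other calls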;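 further: spot-positive cell cutoff set from DMSO-treated cells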
L major viab: inhibitors of Leishmania major promastigote growth; inhibition, % at 10 µM; Leishmania major promastigotes, resazurin fluorescence viability; AID 1063; 200,000 tested, 9% active; in the data active means inhibition above about 50%;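 further: promastigotes grown with compound for 44 hours at 28 °C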
Starred values were filed as active, the others as inactive; i = inactive; ? = inconclusive; · = no result shown; + = active, no number. An excerpt weighted towards active compounds, which were near 11% of everything screened.

SMILES	Insulin prom up	INS promoter inh	WT yeast gro inh	Autophagy HCS	L major viab
Cc1cc(Nc2ccccc2)nc2cc(O)ccc12	0.22	-37	62*	i	83*
COc1ccc2[nH]cc(CCNS(=O)(=O)c3ccc(NC(C)=O)cc3)c2c1	0.15	·	-13	+	-4
Cc1ccc(S(=O)(=O)c2c(C)cc(C)nc2Cl)cc1	-0.6	-3	3	i	-3
O=S(=O)(c1ccc(Oc2ccc(Cl)cc2)c(S(=O)(=O)N2CCCCC2)c1)N1CCCCC1	-1.8	-54	12	i	2
CCCOP(=O)(OCCC)C(Nc1cccc(C(F)(F)F)c1)c1ccc(C)cc1 (stereo unspecified)	-1.2	24	75*	i	5
CCN(CC)C(=O)c1ccc(/C=C/c2c[nH]c3ccccc23)[n+](C)c1	1.2	-17	-10	i	3
COCCCn1cnc2c(c1=O)c1nc3ccccc3nc1n2-c1ccccc1	·	91*	-13	i	6
S=c1[nH]cnc2scc(-c3ccccc3)c12	-0.27	3	31	i	99*
CCn1c2ccccc2c2nnc(SCC(=O)Nc3c(C)n(C)n(-c4ccccc4)c3=O)nc21	-0.92	·	-2	i	-3
CC1=CC=CC2=NC(=O)CC(C)(C(=O)N(CC(=O)NC3CCCC3)c3ccccc3C)N12 (stereo unspecified)	·	-50	8	i	80*
Cc1ccccc1NS(=O)(=O)c1cc(C(=O)N2CCc3ccccc3C2)ccc1C	-0.64	·	81*	i	88*
Cc1ccc(NC(=O)c2ccc(NCCc3ccccc3)c([N+](=O)[O-])c2)cc1F	0.05	-14	22	+	89*
O=C1C(=Nc2cccc(Cl)c2)CC(c2ccc(Cl)cc2)N1c1cccc(Cl)c1 (stereo unspecified)	-1.2	·	·	·	·
O=C(OCc1cccc([N+](=O)[O-])c1)c1cc(=O)[nH]c2ccccc12	0.57	·	-10	i	-4
COc1ccc(CNCC(O)(c2ccc(Cl)cc2)c2ccc(Cl)cc2)cc1	0.39	·	-5	i	101*
COC(=O)/C(=N/Nc1ccccc1C)Sc1nnc(C(O)c2ccccc2)n1-c1ccccc1 (stereo unspecified)	0.34	·	-7	i	-9
O=C(O)c1ccc(N/N=C/C=C/c2ccccc2[N+](=O)[O-])cc1	0.19	·	-23	i	1
Cc1cccc(N(CC(=O)NCCSCc2ccco2)S(=O)(=O)c2ccccc2)c1	0.78	29	13	i	61*
O=P(Cc1ccccc1)(c1ccccc1)c1ccccc1	0.76	·	6	i	-1
Cc1cc(N2CCN(c3nc(N4CCOCC4)nc4ccccc34)CC2)c2ccccc2n1	·	0	·	+	43
CCOC(=O)N1CCN(C(=S)NC)CC1	-0.1	72*	-4	i	-5
COc1cccc(OC)c1OCCCN1CCOCC1	·	-21	21	i	2
O=S(=O)(c1ccc(N2CCN(Cc3ccc4c(c3)OCO4)CC2)nc1)N1CCOCC1	-0.5	·	5	i	93*
COc1cccc(/C=N/n2c(N)nc3ccccc32)c1OC	1.3	20	20	i	59*
COc1cc(C(C)=O)ccc1OCC(O)CN(CCO)Cc1ccccc1 (stereo unspecified)	-0.96	-42	-25	i	-5
SMILES	Insulin prom up	INS promoter inh	WT yeast gro inh	Autophagy HCS	L major viab
CCn1c(C)nc2cc(C(=O)N=Nc3c(O)[nH]c4ccccc34)ccc21	-0.01	-36	1	i	54*
Cc1ccc(-n2c(SCc3ccc([N+](=O)[O-])cc3)nc3ccccc3c2=O)cc1	-1.4	-17	16	i	38
O=[N+]([O-])c1ccccc1-c1cc(-c2ccccc2O)n[nH]1	0.36	-34	3	i	58*
CCOC(=O)N1CCC(NC(=O)c2ccc(N3CCC4(CC3)OCCO4)c([N+](=O)[O-])c2)CC1	-1.1	·	-2	i	-3
CCCNC(=O)c1nc(C)n(-c2ccc([N+](=O)[O-])cc2)n1	0.5	·	-20	i	3
CC(c1ccccc1)N1C(=O)/C(=C/c2ccncc2)SC1=S (stereo unspecified)	-0.37	·	·	·	·
CCCNC(=O)NC(=O)COc1ccc2oc3ccccc3c2c1	0.41	57	23	i	6
O=C(CSCc1c(F)cccc1Cl)Nc1cccnc1	-0.41	·	-2	+	-3
O=C(c1c[nH]c2ccccc2c1=O)N1CCCCCC1	0.88	·	-4	i	5
Cc1cc(NC(=O)COC(=O)C(Cc2ccccc2)NC(=O)c2ccco2)no1 (stereo unspecified)	1.7	13	-16	+	2
CCCCNC(=O)c1ccc(N2CCC3(CC2)OCCO3)c([N+](=O)[O-])c1	-0.08	27	-4	i	59*
O=C(NC12CC3CC(CC(C3)C1)C2)c1ccccc1O	1.1	-38	11	i	50*
Cc1ccc(S(=O)(=O)/N=C2/NC(=O)/C(=C/c3ccc(Br)o3)S2)cc1	-0.08	19	-18	i	51*
CCOC(=O)c1ccc(OS(=O)(=O)c2ccccc2)c(OC)c1	-0.16	-8	18	i	92*
COc1ccccc1-c1cc(C(=O)N/N=C/c2cccs2)c2ccccc2n1	·	22	24	i	51*
O=C(NC(=S)NCC1CCCO1)c1ccc([N+](=O)[O-])cc1 (stereo unspecified)	0.25	-29	4	i	52*
COc1cc(CCC(=O)Nc2nnc(-c3cccnc3)s2)cc(OC)c1OC	-0.06	-21	-7	i	12
COc1ccccc1OCC(=O)NNC(=O)c1c(-c2ccccc2Cl)noc1C	·	-19	8	i	-2
Cc1cc(C)n(-c2nc(C)nc(NCc3ccccc3)n2)n1	0.37	23	41	i	59*
CCc1cc2cc3c(cc2nc1SCC(=O)Nc1cc(C)on1)OCO3	0.23	·	-57	+	-4
c1ccc(OCCOCCSc2ncccn2)cc1	-0.16	81*	-1	i	1
O=C(O)c1ccc(NS(=O)(=O)c2ccc3c(c2)C(=O)c2ccccc2C3=O)cc1	-0.56	·	-4	i	-8
O=C(CN1CCC(c2nc3ccccc3s2)CC1)NCc1ccccc1	·	38	24	i	87*
CCC(C(=O)OCC(=O)Nc1ccc(C(N)=O)cc1)c1ccccc1 (stereo unspecified)	-0.06	·	-20	i	-2
Cc1ccc(C2CC(c3ccc(NS(C)(=O)=O)cc3)=NN2C(=O)c2ccco2)cc1 (stereo unspecified)	-0.7	·	-10	i	-4
CC(O)C(C(=O)OCc1ccc([N+](=O)[O-])cc1)N1C(=O)c2ccccc2C1=O (stereo unspecified)	-0.25	62*	2	i	-2
Cc1ccc(C(=O)C(C)Sc2nnc(N)s2)cc1 (stereo unspecified)	-0.42	·	-4	i	2
CCOc1ccc(C(=O)NC(=S)Nc2ccccc2N2CCCCC2)cc1[N+](=O)[O-]	-0.63	24	-8	i	95*
O=c1c2ccc(Cl)cc2nc(-c2cccc(C(F)(F)F)c2)n1O	0.71	·	12	i	99*
